# Measured values from PubChem BioAssay (EPA / NIEHS).
# The source made the active and inactive calls. Rule for the calls: active = hit-call score of the fitted dose curve at least 0.9, where 1 is the maximum; inactive = score below 0.9.
# Assay: Tanguay_ZF_120hpf_TCHR: Oregon State University Tanguay Lab 120 Hour Post-fertilization zebrafish Assay for Touch Responsive (AID 2284403)
# Description: Tanguay_ZF_120hpf is a whole embryo, multiplexed endpoint assay using zebrafish larvae exposed for 120 hours post fertilization on a 96-well plate.Tanguay_ZF_120hpf_TCHR is one of one assay component(s) measured or calculated from the Tanguay_ZF_120hpf assay. It is designed to make measurements of zebrafish development as detected with brightfield microscopy of developing zebrafish embryos.Data from the assay component Tanguay_ZF_120hpf_TCHR was analyzed into 1 assay endpoints. This assay endpoint, Tanguay_ZF_120hpf_TCHR, was analyzed in the positive analysis fitting direction relative to DMSO as the negative control and baseline of activity. Using a type of morphology reporter, gain-of-signal activity can be used to understand changes in developmentals as they relate to the whole embryo. To generalize the intended target to other relatable targets, this assay endpoint is annotated to the zebrafish development intended target family, where the subfamily is embryonic functional response.
# Zebrafish husbandry: Tropical 5D wild-type adult zebrafish were housed in at an approximate density of 1000 per 100 gallon tank at the Sinnhuber Aquatic Research Laboratory, Oregon State University, Corvallis, OR. Each tank was kept at standard laboratory conditions of 28C on a 14-h light/10-h dark photoperiod in fish water consisting of reverse osmosis water supplemented with a commercially available salt (Instant Ocean). Spawning funnels were placed into the tanks the night prior, and embryos were collected and staged. To increase bioavailability, the chorion was enzymatically removed using pronase (63.6mg/ml, >/= 3.5U/mg, Sigma-Aldrich: P5147) at 4 hours post fertilization (hpf) using a custom automated dechorionator.Chemical exposures: Six hpf dechorionated embryos were placed 1 embryo per well in a 96-well plate prefilled with 90 ul of EM using automated embryo placement systems (AEPS). Ten microliters of each row of dilution plate 2 was added to 2 exposure plates. The final DMSO concentration used was 0.64% (vol/vol). Thirty-two embryos were also exposed to 5uM trimethyltin chloride (positive control). Plates were sealed to prevent evaporation and foil covered to reduce light exposure and kept in a 28C incubator. Embryos were statically exposed until 120 hpf. At 24 hpf, embryos were assessed for photomotor response using a custom photomotor response analysis tool (PRAT) and for developmental toxicity endpoints (MO24: mortality at 24 hpf, DP: developmental progression, SM: spontaneous movement, and NC: notochord distortion). At 120 hpf, locomotor activity was measured using Viewpoint Zebralab and assessed for 13 endpoints. Zebrafish acquisition and analysis program (ZAAP), a custom program designed to inventory, acquire, and manage zebrafish data, was used to collect developmental endpoints as either present or absent (i.e., binary responses were recorded). If mortality occurred for an embryo (at either 24 or 120 hpf), the non-mortality endpoints were not measured.
row,SMILES,outcome
1,O=C(O)CCC(F)(F)C(F)(F)C(F)(F)F,inactive
2,NC(=O)C(F)(F)C(F)(F)C(F)(F)C(F)F,inactive
3,C=CC(=O)OCC(F)(F)C(F)(F)C(F)(F)C(F)(F)C(F)(F)C(F)(F)C(F)(F)C(F)F,inactive
4,O=S(=O)(Cl)C(F)(F)C(F)(F)C(F)(F)C(F)(F)C(F)(F)C(F)(F)C(F)(F)C(F)(F)F,inactive
5,C=CC(=O)OCC(F)(F)C(F)(F)C(F)(F)COC(=O)C=C,inactive
6,CCN(CCO)S(=O)(=O)C(F)(F)C(F)(F)C(F)(F)C(F)(F)C(F)(F)C(F)(F)C(F)(F)C(F)(F)F,inactive
7,NC(=O)C(F)(F)C(F)(F)C(F)(F)F,inactive
8,O=C(F)C1(F)C(F)(F)C(F)(F)C(F)(F)C(F)(F)C1(F)F,inactive
9,COC(F)(C(F)F)C(F)(F)F (configuration not stated),inactive
10,O=C(O)C(F)(F)C(F)(F)C(F)(F)C(=O)O,inactive
11,O=C(O)CCC(F)(F)C(F)(F)C(F)(F)C(F)(F)C(F)(F)C(F)(F)C(F)(F)F,inactive
12,O=S(=O)(OCC(F)(F)F)C(F)(F)C(F)(F)C(F)(F)C(F)(F)F,inactive
13,OCCCCC(F)(F)C(F)(F)C(F)(F)C(F)(F)F,inactive
14,OCC(O)CC(F)(F)C(F)(F)C(F)(F)C(F)(F)C(F)(F)C(F)(F)C(F)(F)C(F)(F)F (configuration not stated),inactive
15,CO[Si](C)(CCC(F)(F)C(F)(F)C(F)(F)C(F)(F)C(F)(F)C(F)(F)F)OC,inactive
16,FC(F)(F)C(F)(F)C(F)(F)CC1CO1 (configuration not stated),inactive
17,FC(F)(F)C(F)(F)C(F)(F)C(F)(F)C(F)(F)C(F)(F)CC[Si](Cl)(Cl)Cl,inactive
18,CCOC(=O)CC(=O)C(F)(F)C(F)(F)F,inactive
19,O=S(=O)(O)CCC(F)(F)C(F)(F)C(F)(F)C(F)(F)C(F)(F)C(F)(F)C(F)(F)C(F)(F)F,inactive

row,SMILES,outcome
1,OCCCC(F)(F)C(F)(F)C(F)(F)C(F)(F)C(F)(F)C(F)(F)C(F)(F)C(F)(F)F,inactive
2,OCC(O)CC(F)(F)C(F)(F)C(F)(F)C(F)(F)F (configuration not stated),inactive
3,NC(O)(C(F)(F)F)C(F)(F)F,inactive
4,NC(=O)C(F)(F)C(F)(F)C(F)(F)C(F)(F)C(F)(F)C(F)(F)C(F)(F)F,inactive
5,OCC(F)(F)C(F)(F)C(F)(F)CO,inactive
6,C[Si](Cl)(Cl)CCC(F)(F)C(F)(F)C(F)(F)C(F)(F)C(F)(F)C(F)(F)F,inactive
7,C=CC(=O)OCCC(F)(F)C(F)(F)C(F)(F)C(F)(F)F,inactive
8,O=C(O)C(F)(F)C(F)(F)C(F)(F)OC(F)(F)F,inactive
9,O=S(=O)(O)CCC(F)(F)C(F)(F)C(F)(F)C(F)(F)F,inactive
10,CNS(=O)(=O)C(F)(F)C(F)(F)C(F)(F)C(F)(F)C(F)(F)C(F)(F)C(F)(F)C(F)(F)F,inactive
11,OCC(F)(F)C(F)(F)C(F)(F)C(F)(F)C(F)(F)C(F)(F)CO,inactive
12,CN(C(=O)C(F)(F)C(F)(F)C(F)(F)F)[Si](C)(C)C,inactive
13,OCC(F)(F)C(F)(F)C(F)(F)C(F)(F)C(F)(F)C(F)(F)C(F)(F)C(F)(F)CO,inactive
14,NC(=O)C(F)(F)C(F)(F)C(F)(F)C(F)(F)C(N)=O,inactive
15,FC(F)(F)C(F)(F)C(F)(F)C(F)(F)C(F)(F)C(F)(F)C(F)(F)CCI,inactive
16,O=C(O)C(F)(F)C(F)(F)C(F)(F)OC(F)(C(F)(F)F)C(F)(F)F,inactive
17,OC(O)C(F)(F)C(F)(F)F,inactive
18,NS(=O)(=O)C(F)(F)C(F)(F)C(F)(F)C(F)(F)C(F)(F)C(F)(F)F,inactive
